Measurements: PubChem BioAssay AID504715 (Sanford-Burnham Center for Chemical Genomics, 2011)
The list shows a part of the results. Unmarked numbers belong to inactive results.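 The calls were made as follows: active = compounds giving 40% or more inhibition at 20 µM in any one of the three replicates; inactive = the rest.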

The molecules below were run against Uracil-DNA glycosylase (Escherichia coli (strain K12)) (UniProt P12295) (assay: uracil-DNA glycosylase inhibition, oligo cleavage readout – biochemical, single concentration, fluorescence, FAM/TAMRA oligo, counter-screen for APOBEC3G inhibitor project, confirmation (AID 504715;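 also: plate controls were DMSO wells with UDG and oligo for no effect and DMSO wells lacking both for full effect; inhibitors lower the FAM signal released by uracil excision and alkaline cleavage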)). Conditions: UDG counterscreen, at 20 µM, active compounds read high.
Uracil-DNA glycosylase (Escherichia coli (strain K12)), sequence (P12295 whole entry, looked up): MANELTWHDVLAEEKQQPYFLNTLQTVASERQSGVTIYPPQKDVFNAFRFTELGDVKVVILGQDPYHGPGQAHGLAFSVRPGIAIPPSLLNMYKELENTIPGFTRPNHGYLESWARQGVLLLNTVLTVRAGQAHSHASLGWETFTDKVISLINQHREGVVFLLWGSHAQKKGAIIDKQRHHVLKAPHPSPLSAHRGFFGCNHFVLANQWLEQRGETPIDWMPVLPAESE

**Q.** `Cc1cccc(-n2c(N)c(C(=O)N3CCN(C)CC3)sc2=S)c1` was tested. Which inhibition did it give?
**A.** -3.91%

**Q.** For `Cc1n[nH]c(=S)n1/N=C/c1ccc(Br)o1`, which inhibition is on record?
**A.** -0.61%

**Q.** For `CCC(CC)c1nnc(NC(=O)C2CCN(C(=O)c3ccco3)CC2)s1`, which inhibition is on record?
**A.** 4.07%

**Q.** How did the inhibition turn out when `Cc1ccc(NC(=O)c2sc3nc(N)c(C#N)cc3c2N)cc1` was run?
**A.** -3.69%

**Q.** With `COc1ccc(N2C(=O)CC(Sc3n[nH]c(-c4ccc(C)cc4)n3)C2=O)cc1` (stereo unspecified) as the molecule, how does the inhibition read?
**A.** -1.53%

**Q.** `Cc1cc(C)c2c(-c3ccc(F)cc3)c(C#N)c(=O)n(C)c2n1` was tested. Which inhibition did it give?
**A.** -3.68%

**Q.** How did the inhibition turn out when `CC(=O)N(C1=C(Cl)C(=O)c2ccccc2C1=O)c1ccc(C(=O)O)cc1` was run?
**A.** -2.05%

**Q.** `CCc1c(C)[nH]c(=S)c(C#N)c1C` was tested. Which inhibition did it give?
**A.** -0.5%

**Q.** With `S=c1[nH]ccn1-c1ccc(Cl)cc1` as the molecule, how does the inhibition read?
**A.** 2.81%

**Q.** For `CC1=C/C(=N\OS(=O)(=O)c2ccccc2)C=CC1=O`, which inhibition is on record?
**A.** 1.47%

**Q.** With `Cc1ccc(C(=O)c2c(NC(=O)c3ccccc3)sc(C)c2C)cc1` as the molecule, how does the inhibition read?
**A.** 2.57%

**Q.** Which inhibition does the source give for `O=C1CC(Sc2ncn[nH]2)C(=O)N1c1ccccc1` (stereo unspecified) here?
**A.** -0.97%

**Q.** With `COc1ccccc1-n1c(-c2cc(-c3ccco3)[nH]n2)n[nH]c1=S` as the molecule, how does the inhibition read?
**A.** -3.83%

**Q.** For `S=c1[nH]nc(-c2cc(-c3ccccc3)n[nH]2)n1/N=C/c1c2ccccc2cc2ccccc12`, which inhibition is on record?
**A.** 7.23%

**Q.** For `COc1ccc(OCc2nnc3n2N=C(c2ccccc2)C(CC(=O)O)S3)cc1` (stereo unspecified), which inhibition is on record?
**A.** -3.19%

**Q.** For `Fc1ccc(Nc2nnns2)cc1`, which inhibition is on record?
**A.** 3.44%

**Q.** For `Cc1cc(-c2n[nH]c(=S)n2-c2ccc(C)c(C)c2)no1`, which inhibition is on record?
**A.** -3.59%

**Q.** Which inhibition does the source give for `COC(=O)c1cccc(-n2[nH]nnc2=S)c1` here?
**A.** -3.23%

**Q.** How did the inhibition turn out when `O=c1[nH]c2ccccc2n2c(-c3ccccc3)nnc12` was run?
**A.** -5.75%

**Q.** How did the inhibition turn out when `Cc1noc(C)c1CSc1nc2cc(S(=O)(=O)N3CCOCC3)ccc2o1` was run?
**A.** 1.21%

**Q.** Which inhibition does the source give for `S=c1[nH]nc(-c2ccc(Cl)cc2)n1CC1CCCO1` (stereo unspecified) here?
**A.** 2.84%
